The list is not random: actives were taken first. Their share in the collection is about 1.4%.
HTT aggregate: mutant huntingtin aggregation inhibition; PC12 HttQ103-GFP aggregates, Acumen cytometry, 40 h; Potency, µM (top dose mostly 46.1 µM), for inactives: top-dose activity change, negative = inhibition, hits mostly inhibitors; 220,000 tested, 1.1% active; AID 1688; further: on the % scale 0 is the no-effect control and ±100 the full control effect; nearly all actives have a fitted effect of over 60% in size
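Read-out: GFP aggregate count by laser scanning cytometer (488 nm excitation, 500-530 nm emission, 1–25 µm objects >6 SD above background). Cells: PC12, inducible HTTex1-Q103-GFP, 100 nM tebufenozide; compounds titrated.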
ERK EGF block: EGF-driven ERK pathway inhibition; HEK293-V1b, EGF-stimulated phospho-ERK AlphaScreen; Potency, µM (titrated, usually from 11.5 µM), for inactives: top-dose activity change, negative = inhibition, most hits filed as inhibitors; 130,000 tested, 0.41% active; AID 1454;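 further: plate controls were stimulated vehicle wells for no effect and unstimulated vehicle basal for full effect; nearly all actives have a fitted effect of over 55% in size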
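In this qHTS, HEK293 cells with stable type-1 vasopressin (V1b) receptor were exposed to compound at 37C for 30 min, stimulated 5 min with EGF at 25 nM, lysed, and probed for phospho-ERK by AlphaScreen.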
HTT cytoprotect: cytoprotection in Huntington HTT-Q103 PC12 cell model; PC12 HTT-Q103 induced, cytoprotection, ATP luminescence, 40 h; Potency, µM (titrated, usually from 56.4 µM), inactives show cytoprotection (ATP increase), hits mostly activators; 230,000 tested, 0.14% active; AID 1471; further: % of control where 0% means no effect; nearly all actives have a fitted effect of over 45% in size
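Cells were plated at 1500 per well in phenol red-free DMEM with 5% equine and 5% calf serum. Tebufenozide (100 nM final) and compounds were added, then ATPlite reagent, and luminescence was read.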
An asterisk follows results filed as active; [ ] = another dose, or the depositor's remark. The call rests on the fitted dose curve; in most records, active means well fitted curve in the direction sought with a large enough effect; inconclusive means small, poorly fitted or top-dose-only effect, or another doubt; inactive means no such curve, though single readings can be large; an effect the other way counts as inactive or inconclusive. Potency means the concentration at half of the fitted maximal effect.

`Cc1ccc(N/C(N)=N/c2nc(C)cc(N3CCCCC3)n2)c(C)c1` gave HTT aggregate 13µM*, ERK EGF block inconclusive and HTT cytoprotect -44%.
Screening O=[N+]([O-])c1cccc(S(=O)(=O)NCCNS(=O)(=O)c2cccc([N+](=O)[O-])c2)c1 returned HTT aggregate -97% and HTT cytoprotect inconclusive.
`CCN(CC)CCCOC(=O)C1(c2ccccc2)CCCC1` gave HTT aggregate 21% and HTT cytoprotect 6%.
O=C(c1cccc(F)c1)N1CCC2(CC1)CN(c1cccc(-c3ccccc3)c1)C2 was read as ERK EGF block -3% and HTT cytoprotect -73%.
CCN(CC)COC(=S)S was read as HTT cytoprotect -32%[10 µM].
`CNC(=O)C1(C)C=CCN1C(=O)OC` (configuration not stated) gave ERK EGF block 9% and HTT cytoprotect -6%.
`CCN(CC)CCCC(C)n1c(-c2ccccc2)nc2c(NCCOC)nc(C)nc21` (configuration not stated) gave ERK EGF block -7% and HTT cytoprotect -35%.
For O=C(ONC1=NCCCCC1)c1c(F)cccc1F the results were HTT aggregate -6% and HTT cytoprotect 0.79µM*.
Screening O=[N+]([O-])c1cc(S(=O)(=O)NCCN2CCOCC2)ccc1Sc1nnnn1-c1ccccc1 returned HTT aggregate 4.5µM*, ERK EGF block 2% and HTT cytoprotect 24%[10 µM].
COc1ccc(N=c2scc(-c3ccc(S(=O)(=O)N4CCOCC4)cc3)n2CCCO)cc1 was read as HTT aggregate 13µM*, ERK EGF block inconclusive and HTT cytoprotect 11%[10 µM].
Screening CC(=O)c1cccc2c(O)c(C3=Nc4ccccc4C3=O)[nH]c12 returned HTT aggregate 5%, ERK EGF block 25µM* and HTT cytoprotect -15%[1.9 µM].
`CC[C@@H](c1ccccc1)n1c(=O)n2n(c1=O)[C@H]1[C@H](O)[C@H]3O[C@@H]3/C(=N/OC/C=C(\C)CCC=C(C)C)[C@@H]1CC2` gave HTT cytoprotect 1%[10 µM].
Screening c1ccc2c(N3CCOCC3)nc(-c3ccncc3)nc2c1 returned HTT aggregate inconclusive, ERK EGF block 5% and HTT cytoprotect -26%[10 µM].
For OC1CCC2Cc3ccccc3N=C12 (configuration not stated) the results were ERK EGF block -8% and HTT cytoprotect -15%[1.9 µM].
CN(C)c1ccnc(Nc2ccccc2)c1C#N was read as HTT aggregate -2%[9.22 µM], ERK EGF block 7%[57.5 µM] and HTT cytoprotect -14%[10 µM].
For O=C(c1cnn2c(C(F)(F)F)cc(-c3ccccc3)nc12)N1CCCCC1c1cccnc1 (configuration not stated) the results were HTT aggregate 30%[9.22 µM], ERK EGF block -2% and HTT cytoprotect -37%[1.9 µM].
For CCCCCCC(=O)Cc1cc(OC)c(OC)cc1/C=C(/C(C)=O)C(=O)OC the results were HTT cytoprotect -35%[10 µM].
Screening CC1=NN(c2ccccc2)C(=O)/C1=C\c1cc(C)n(C)c1C returned HTT aggregate 6%[9.22 µM], ERK EGF block inconclusive and HTT cytoprotect -2%[10 µM].
Screening Cc1ccc(N(C)C(=O)N2CCN(S(=O)(=O)c3ccc4ccccc4c3)CC2)cc1 returned HTT aggregate 11µM* and HTT cytoprotect 11%[10 µM].
`CC(C)CC(=O)Nc1ccc([N+](=O)[O-])cc1Cl` gave HTT aggregate 5%[9.22 µM], ERK EGF block -1% and HTT cytoprotect 10%[10 µM].
CCCCSCCCNC(=S)Nc1ccccc1C was read as HTT aggregate 22µM*, ERK EGF block 0% and HTT cytoprotect -12%.
Screening Cc1cnc(CNc2cc(-c3ccccc3CN(C)C)ncn2)cn1 returned HTT cytoprotect -56%.
Screening CC[C@@H]1Cn2c(c3nc(-c4ccccc4)nc-3n(C)c2=O)N1 returned ERK EGF block 7% and HTT cytoprotect 2%.
For O=C(Nc1nc(-c2ccc(F)cc2)cs1)c1cnccn1 the results were HTT aggregate 10µM*, ERK EGF block 1% and HTT cytoprotect 1%[10 µM].
For NC(=O)c1ncn([C@@H]2O[C@@H](CO)[C@@H](O)[C@H]2O)n1 the results were HTT cytoprotect -12%[1.9 µM].

Source: PubChem BioAssay
